# TRHR ag – qHTS for Small Molecule Agonists and Allosteric Enhancers of Human TRH Receptor: Primary Screen for Agonists. Thyrotropin-releasing hormone receptor (Homo sapiens), P34981. TRHR cells, calcium flux fluo-8, FDSS agonist mode. activation, % at 2 µM. hit rate 0.18% among 360,000; in the data active means activation above about 30%; further: 0% is about no effect
#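 TRHR-expressing cells loaded with fluo-8 calcium dye; 23 nL library compound pin-transferred, kinetic FDSS fluorescence (Ex 480/Em 530) recorded about 180 s for agonist-induced calcium release, before a 10 nM TRH EC20 addition for potentiator mode.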
# PTHR1 ag – qHTS for PTHR1 Agonists: Primary Screen | Parathyroid hormone/parathyroid hormone-related peptide receptor (Homo sapiens), Q03431 | AID 743266, 2014 | HEK293 GP2 PTHR1 cells, GloSensor cAMP luminescence, 1 h | hit rate 0.075% among 410,000 | Potency, µM (top dose mostly 115 µM), without a hit: at the highest dose activation, most hits filed as activators; further: potency means the concentration at half of the fitted maximal effect; nearly all actives have a fitted effect of over 55% in size
#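 HEK-293-derived GP2 cells expressing PTHR1 and a GloSensor cAMP reporter, 3,000/well, plated overnight, given luciferin plus IBMX (each 0.5 mM as added) for 1 h at 37 °C, then compound for 1 h at 37 °C. Luminescence was read after 15 min at room temperature.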
# TRHR PAM – qHTS for Small Molecule Agonists and Allosteric Enhancers of Human TRH Receptor: Primary Screen for Enhancers; Thyrotropin-releasing hormone receptor (Homo sapiens), P34981; AID 493056, 2011; TRHR cells, fluo-8 calcium fluorescence, EC20 TRH enhancement; hit rate 0.66% among 360,000; enhancement, % at 2 µM; in the data active means enhancement above about 30%; further: 0% is about no effect
#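 TRHR-expressing cells loaded with fluo-8 calcium dye were read kinetically (ex 480/em 530) during compound addition, then stimulated with an EC20 of TRH (10 nM final). Enhancement of the Gq-mediated intracellular calcium response was scored.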
# GLP1R ag – qHTS of GLP-1 Receptor Agonists; HEK293 GLP-1R CRE-luciferase, luminescence, 4-6 h; cells express a hypersensitive GLP-1R form; Potency, µM (series often up to 45.6 µM), without a hit: at the highest dose activation, usual class: activators; hit rate 0.007% among 380,000; further: potency means the concentration at half of the fitted maximal effect; % of control where 0% means no effect
# Target sequence (P43220 whole entry, looked up): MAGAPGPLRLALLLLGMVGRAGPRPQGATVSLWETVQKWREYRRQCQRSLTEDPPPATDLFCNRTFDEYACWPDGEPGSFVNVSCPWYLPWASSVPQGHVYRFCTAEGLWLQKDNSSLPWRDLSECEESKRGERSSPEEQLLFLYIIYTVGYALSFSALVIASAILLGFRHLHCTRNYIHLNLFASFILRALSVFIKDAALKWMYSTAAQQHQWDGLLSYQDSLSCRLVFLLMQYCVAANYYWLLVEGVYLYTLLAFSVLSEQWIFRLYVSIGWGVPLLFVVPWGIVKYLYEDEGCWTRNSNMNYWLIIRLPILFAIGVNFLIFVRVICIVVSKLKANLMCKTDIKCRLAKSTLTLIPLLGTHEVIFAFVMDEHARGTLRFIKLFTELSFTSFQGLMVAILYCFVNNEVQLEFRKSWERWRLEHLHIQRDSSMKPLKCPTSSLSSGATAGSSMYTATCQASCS
# GLP1R cytotox – qHTS of GLP-1 Receptor Inverse Agonists: Cytotox Screen; HEK293 cAMP-luciferase reporter cells, luminescence, 24 h; Potency, µM (highest dose often 38.3 µM), inactives show at the top dose activity change, negative = inhibition, usual class: inhibitors; hit rate 0.13% among 410,000; AID 624418, 2012;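 further: loss of luciferase light is scored as toxicity; potency means the concentration at half of the fitted maximal effect; on the % scale 0 is the no-effect control and ±100 the full control effect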
#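 A 23 nL compound transfer followed 12 hours of cell culture at 37 deg C; exposure then lasted 24 hr. Luciferase assay detection reagent was dispensed and plates read for luminescence after a 12 min room-temperature wait.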
# GLP1R inv ag – qHTS of GLP-1 Receptor Inverse Agonists (Inhibition Mode) | Potency, µM (highest dose often 38.3 µM), without a hit: at the top dose activity change, negative = inhibition, usual class: inhibitors | HEK293 GLP-1R CRE-luciferase, luminescence, 24 h; GLP-1R form is constitutively active | hit rate 1.6% among 410,000 | AID 624417, 2012 | Glucagon-like peptide 1 receptor (Homo sapiens), P43220; further: potency means the concentration at half of the fitted maximal effect; on the % scale 0 is the no-effect control and ±100 the full control effect; nearly all actives have a fitted effect of over 55% in size
#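 Readout was luciferase luminescence, measured 12 min after detection reagent at room temperature. Beforehand, GLP-1R reporter HEK293 cells had sat 12 h, then received compounds for 24 hr at 37 deg C.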
# * hit, by the source's call; i = inactive; ? = inconclusive; / = no result given; [ ] = another dose, or the depositor's remark. Rows were chosen to be rich in hits. Some 2.4% of all compounds tested hit in one or more screens of this group. Unless noted, the call rests on the fitted dose curve; in most records, active means well fitted curve in the direction sought with a large enough effect; inconclusive means small, poorly fitted or top-dose-only effect, or another doubt; inactive means no such curve, though single readings can be large; an effect the other way counts as inactive or inconclusive.
SMILES,TRHR ag,PTHR1 ag,TRHR PAM,GLP1R ag,GLP1R cytotox,GLP1R inv ag
COC(=O)C1C2CC3c4[nH]c5cc(OC)ccc5c4CCN3CC2CC(OC2CCCCO2)C1OC (stereo not given),/,i,/,-4.6%,36.5%,4.8%
COc1ccc(OC)c(NC(=O)NNC(=O)CCCOc2ccc(Cl)cc2C)c1,-0.7,i,-3.5,5.1%,4.9%,10µM*
O=C1c2ccccc2S(=O)(=O)N1Cc1nc2ccccc2s1,-1.0,-5.5%[57.5 µM],1.8,-20.5%,-6.9%,3.98µM*
Cc1ccc(C)c(NC(=S)N/N=C2\CCc3ccccc32)c1,-0.7,-31.9%,-2.2,-1.5%,?,?
CCOc1ccc(CN2CCN(Cc3cn(CC)nc3C)CC2CCO)cc1 (stereo not given),0.3,-19.7%,-3.3,-2.5%,1.7%,-22.0%
Cc1ccc(S(=O)(=O)Nc2ccccc2N2CCOCC2)cc1,18.8,-26.3%,-1.2,-5.2%,-14.2%,?
O=C(NCCCn1ccnc1)/C(=C/c1cccnc1)NC(=O)c1ccco1,0.3,i,10.1,-3.7%,-0.1%,-8.8%
CC1(c2ccc(OC(F)F)cc2)NC(=O)N(CC(=O)Nc2ccc(OC(F)F)cc2)C1=O (stereo not given),7.1,-18.6%,-8.6,1.5%,5.3%,10µM*
O=C(NCc1ccco1)c1ccc(Cl)c(S(=O)(=O)N2CCc3ccccc32)c1,-0.2,-17.4%,-6.5,2.1%,6.5%,?
COc1ccccc1CNc1nc(NCCOc2ccccc2)c2sccc2n1,/,-51.2%,/,-6.8%,?,?
OC[C@@H]1CCCN1Cc1cn(-c2ccccc2)nc1-c1ccc2c(c1)OCO2,0.6,11.3%,7.5,1.4%,6.1%,?
O=C(NNc1cc(Cl)ccc1Cl)C1CCC1,-0.6,i,-5.5,5.2%,-25.2%,3.16µM*
CCOc1ccc(Nc2nc(C)c(NC(=O)c3cccc(OC)c3)c(Nc3ccc(OCC)cc3)n2)cc1,-1.4,17.2%,3.8,-12.4%,-22.3%,?
COc1ccc(-c2ccc(=O)n(CC(=O)Nc3ccc4c(c3)OCCO4)n2)cc1,0.1,i,3.7,28.6%,-13.1%,32.5%
COc1cc(/C=N/N2C(=O)CSC2=S)ccc1O,5.6,i,1.1,1.4%,-13.3%,0.7%
CC(=O)N1CCOc2cc(S(=O)(=O)N3CCN(c4ccccc4)CC3)c(Cl)cc21,1.2,i,1.0,7.2%,-28.3%,-18.3%
CC1CCCN(CC(=O)N2c3ccccc3Sc3ccccc32)C1 (stereo not given),0.2,20.9%,36.4*,-2.3%,4.0%,?
O=C1[C@H]2[C@@H](c3ccc(C(F)(F)F)cc3)N[C@]3(CCCN(Cc4ccc(F)cc4)C3=O)[C@H]2C(=O)N1Cc1ccccc1,/,-33.4%,/,-6.4%,?,8.91µM*
O=C(Nc1cccc(Cl)c1)c1ccc2c(c1)CCN2S(=O)(=O)c1ccccc1,15.5,-16.8%,7.5,/,-6.9%,2.51µM*
C/C(=N\NC(=S)NCCc1ccccc1)c1cccc(Br)c1,0.2,-18.6%,1.2,6.9%,?,-16.6%
CCOC(=O)c1cnc2c(C)c(Cl)ccc2c1N1CCN(CC)CC1,1.3,i,4.7,14.1%,18.7%,7.94µM*
COc1ccc(CNC(=O)[C@H](NC(=O)C2CCN(C(=O)[C@@H](N)CCSC)CC2)C(C)C)cc1,-1.0,-3.6%,-8.6,2.4%,-28.3%,2.7%
COc1ccc(C2CC(c3cccs3)=NN2C(=O)CSc2nc3ccccc3s2)cc1 (stereo not given),0.6,-7.2%,-4.8,-6.6%,-3.5%,?
COc1ccc(NC(=O)c2ccco2)cc1NC(=O)c1ccc(OC(C)C)cc1,-0.8,-15.1%,42.9*,/,-2.1%,?
Cc1onc(-c2c(Cl)cccc2Cl)c1C(=O)N1CCOCC1,0.5,14.1%,5.6,-0.2%,12.4%,15.4%
SMILES,TRHR ag,PTHR1 ag,TRHR PAM,GLP1R ag,GLP1R cytotox,GLP1R inv ag
O=C(COC(=O)CCC(=O)c1ccc(F)cc1)Nc1cccc(S(=O)(=O)N2CCOCC2)c1,-0.2,-11.1%,32.6*,5.5%,-6.8%,11.8%
Cc1ccccc1S(=O)(=O)N1[C@@H](c2ccccc2)C(C(=O)O)=CC[C@H]1c1ccc(Cl)cc1,-0.7,-6.7%,-0.5,-4.3%,-13.3%,7.08µM*
CC(C)N1C(=O)C(O)(C2COC(C)(C)CC2=O)c2ccccc21 (stereo not given),0.1,10.1%,33.1*,-4.7%,3.8%,10.8%
CSCCC(NC(=O)c1ccccc1)C(=O)N1CC=C(c2ccccc2)CC1 (stereo not given),-0.7,-26.7%,1.8,-3.3%,-21.5%,10µM*
O=C(C1CCCCC1)N1C[C@@H](n2cc(C3CC3)nn2)[C@H](O)C[C@@H]1c1ccc(Cl)cc1,/,-33.0%,/,-5.4%,0.6%,16.3%
O=C(CCC(=O)c1ccc(F)cc1)Nc1cccc(S(=O)(=O)Nc2cccc(Cl)c2)c1,-0.1,-9.3%,-0.4,-4.1%,-11.4%,10µM*
COc1ccc(-c2cc(C(=O)Nc3c(Cl)cccc3Cl)no2)cc1OC,-1.1,-18.6%,-5.1,/,1.5%,22.9%
O=C(CSc1ncnc2c1cnn2CCO)Nc1cccc(C(F)(F)F)c1,0.1,-14.0%,30.8*,6.3%,-1.3%,28.8%
Cc1ccc(C(C)C)c(OCC(=O)NNC(=O)Nc2ccccc2)c1,/,-12.5%,/,5.6%,0.0%,?
CS(=O)(=O)c1ccccc1C(=O)N1CCN(S(=O)(=O)c2ccc(C3CCCCC3)cc2)CC1,-0.4,-35.5%,-0.3,-0.8%,-7.1%,10µM*
Cc1ccc(S(=O)(=O)/N=C2/NC(=O)/C(=C\c3cc(Br)cc(Br)c3O)S2)cc1,118.0*,i,6.4,-2.1%,9.3%,-5.1%
O=C(NCc1ccccc1)c1cccc(COc2ccc3c(c2)CCC3)c1,0.8,-7.5%,0.1,-2.4%,-4.7%,4.47µM*
O=C1c2ccccc2-c2nnc(-c3ccc(F)cc3)cc21,0.9,-21.4%,-0.5,10.8%,-6.4%,-9.4%
CC(C)(C)NC(=O)c1ccc2c(c1)C1C3CCC(C3)C1C(c1ccccc1)N2 (stereo not given),1.3,i,-4.0,-1.3%,2.5%,2.82µM*
COc1ccc(CC(=O)Nc2ccc3nc(N4CCCCC4)cc(C)c3c2)cc1,-0.2,16.4%,-1.5,/,-16.6%,?

# Source: PubChem BioAssay (National Center for Advancing Translational Sciences (NCATS))
